Source: PubChem BioAssay (Broad Institute)
Shown are actives, neighbours in structure and some others; about 2.1% of the full set was active somewhere.
p53 PUMA act: restores mutant p53 pathway signaling in SW480 cells. SW480 PUMA-promoter luciferase, p53 mutant reactivation. activation, % at 9.98 µM. 1.5% of 28,000 active. AID 624151; in the data active = activation above about 52%; inconclusive = no clear call, values can overlap the other calls
STK33 inh: blocks human STK33 kinase activity; inhibition, % at 12.5 µM; 0.44% of 27,000 active; ADP-Glo luminescence, MBP substrate; in the data active = inhibition above about 20%; inconclusive = no clear call, values can overlap the other calls
ID4 binder: binders of human ID4 protein; calls only; AID 624137; 1.2% of 31,000 active; small molecule microarray, Flag-ID4 binding, fluorescence F/B; P47928; call rule not given here;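 also: a binder raises fluorescence above local background on the spot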
Target sequence (P47928 whole entry, looked up): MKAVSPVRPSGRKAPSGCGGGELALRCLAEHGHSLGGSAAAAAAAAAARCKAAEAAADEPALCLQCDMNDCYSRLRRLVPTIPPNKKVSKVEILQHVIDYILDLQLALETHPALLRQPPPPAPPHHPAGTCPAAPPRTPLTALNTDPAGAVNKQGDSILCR
A number is an active result; – = inactive; ? = inconclusive; · = no result shown; + = active, no number.

SMILES	p53 PUMA act	STK33 inh	ID4 binder
COc1ccc(C(C)=O)cc1CSc1nc2cc(C)c(C)cc2[nH]1	–	–	–
Cc1c(O)ccc(-c2[nH]ncc2-c2nncn2-c2ccccc2)c1O	–	–	–
CCc1ccc(-c2nc3cc(NC(=O)COc4ccc([N+](=O)[O-])cc4)ccc3o2)cc1	–	–	–
Cc1cc2nc(SCc3nc4ccccc4[nH]3)[nH]c2cc1C	?	–	–
COc1ccc(NC(=O)CNC(=O)c2ccco2)cc1	–	–	–
COc1c(Cl)cc(C(=O)Nc2ccc(S(=O)(=O)Nc3cc(C)nc(C)n3)cc2)cc1Cl	–	–	–
Cc1cc(OCC(=O)NCc2ccco2)cc(C)c1Br	–	–	–
Cc1ccc2nsnc2c1S(=O)(=O)N1CCN(CCc2ccccc2)CC1	–	–	–
COC(=O)c1ccc(OCC(=O)Nc2cc(OC)ccc2OC)c(OC)c1	–	–	–
CCCNC(=O)N(C)C[C@H]1Oc2ncc(-c3ccc(C(=O)N(C)C)cc3)cc2C(=O)N([C@H](C)CO)C[C@H]1C	–	·	+
Cc1ccc(OCC(=O)Nc2cccc(-c3nc4cc(Cl)ccc4o3)c2C)cc1C	–	–	–
Cc1ccc(N(CC(=O)Nc2ccc(F)cc2)S(C)(=O)=O)cc1	–	–	–
C[C@@H]1CN([C@@H](C)CO)C(=O)c2cc(-c3ccc(F)cc3)cnc2O[C@@H]1CN(C)C(=O)Nc1ccccc1F	–	·	+
O=C(CSc1nc2[nH]ncc2c(=O)n1-c1ccccc1)Nc1nsc(-c2ccccc2)n1	–	–	–
O=C(CSc1ncn(-c2ccccc2)n1)Nc1ccc(Cl)cc1	–	–	–
O=C(/C=C/c1ccc(O)cc1)c1ccc(O)cc1O	·	49.6	·
CC(C)S(=O)(=O)NC[C@@H]1CCCN(Cc2cccc(OCCO)c2)C1	·	–	·
Cc1ccc(-c2nnc(SCC(=O)Nc3ccccc3F)n2C)cc1	60.1	–	–
Cn1c(=O)c2c(nc(Sc3nnc(N)s3)n2C)n(C)c1=O	–	·	–
C[C@H](CO)N1C[C@H](C)[C@H](CN(C)C(=O)c2cccc(F)c2)Oc2ncc(-c3ccccc3)cc2C1=O	·	·	+
O=C(CSc1nc2ccccc2s1)Nc1ccc(N2CCOCC2)c(Cl)c1	–	–	–
Cc1ccc(S(=O)(=O)Nc2c(C)[nH]c(=O)[nH]c2=O)cc1C	–	–	+
COc1ccc(S(=O)(=O)N(CC(=O)O)c2ccc(F)cc2)cc1	–	–	–
CC(=O)c1cccc(NC(=O)CNS(=O)(=O)c2ccc(Br)cc2)c1	–	–	–
COc1ccc([N+](=O)[O-])cc1N(CC(=O)Nc1ccccc1Br)S(C)(=O)=O	–	–	–
SMILES	p53 PUMA act	STK33 inh	ID4 binder
O=C(NCc1ccccn1)c1cc(-c2ccccc2)on1	93	–	–
Cc1cc2nc(-c3ccc(C)c(NC(=O)COc4ccc([N+](=O)[O-])cc4)c3)oc2cc1C	66	–	–
Cc1[nH]c2ccccc2c1C(=O)CSc1ncn[nH]1	–	–	–
COc1cc(CNC2CCCC2)ccc1OCC(N)=O	–	–	–
CC(C)n1cnc2c(NCc3ccccc3)nc(NCCO)nc21	92	35	–
Cc1ccc2oc(-c3ccc(Cl)c(NC(=O)COc4ccc(C)c(C)c4)c3)nc2c1	–	–	–
CCCCC/C=C\C/C=C\C/C=C\CCCCCCC(=O)O	–	·	+
CC(C)(C)c1ccc(OCC(=O)NCc2ccco2)c(Br)c1	88	–	–
Cc1nonc1OCCNc1cc(N2CCCC2)ccc1[N+](=O)[O-]	89	–	–
COc1ccc(-c2cc(=O)c3c(O)cc(O)cc3o2)cc1	95	25	·
COc1ccc(N(C(=O)c2ccccc2)S(=O)(=O)c2cccc([N+](=O)[O-])c2)cc1	–	–	–
CC(C)(C)c1ccc(C(=O)Nc2ccc(NC(=O)COc3ccc([N+](=O)[O-])cc3)cc2)cc1	–	–	–
O=C(O)c1cccc(NC(=O)c2cc(S(=O)(=O)N3CCOCC3)c(Cl)cc2Cl)c1	–	–	–
COC(=O)c1ccccc1NC(=O)COc1ccccc1F	–	–	–
COc1ccc(S(=O)(=O)N(C)CC(=O)Nc2cccc([N+](=O)[O-])c2)cc1Cl	–	–	–
N#Cc1ccc(N2CCCN(C(=S)NC3CCCC3)CC2)nc1	·	–	·
CC(C)C1Cc2c(sc3nc(SCC(=O)Nc4ccc(Cl)cc4Cl)nc(N)c23)CO1 (stereo not drawn)	–	–	–
CNC[C@H]1Oc2ncc(C3=CCCCC3)cc2C(=O)N([C@@H](C)CO)C[C@H]1C	–	·	+
CC(=O)C(C)Sc1ncnc2sc(-c3ccccc3)cc12 (stereo not drawn)	72.6	?	–
C=CCNC(=O)[C@@H]1[C@H]2C(=O)O[C@H](c3ccccc3)[C@H](c3ccccc3)N2[C@H](c2ccc(OCCO)cc2)[C@@]12C(=O)Nc1ccc(C#Cc3ccc(OC)cc3)cc12	·	–	–
COc1ccccc1C(=O)n1nc(-c2ccccc2)nc1NCc1ccco1	–	–	–
COc1ccc(C(=O)Nc2sc3c(c2C(=O)NC2CCS(=O)(=O)C2)CCCC3)cc1OC (stereo not drawn)	–	–	–
Cc1ccc([N+](=O)[O-])cc1S(=O)(=O)NCCOc1ccccc1Cl	–	–	–
COc1ccccc1NC(=O)CSc1nc2ccc([N+](=O)[O-])cc2[nH]1	–	–	–
CCCCC/C=C\C/C=C\CCCCCCCC(=O)O	·	–	·
SMILES	p53 PUMA act	STK33 inh	ID4 binder
COC(=O)c1cc(NC(=S)NCc2cccnc2)cc(C(=O)OC)c1	–	–	–
Cc1ccc(-c2nc3ccccc3o2)cc1NC(=O)COc1ccccc1	–	–	–
O=C(COc1ccc(Cl)cc1Cl)Nc1ncccn1	–	–	–
C/C=C/c1cnc2c(c1)C(=O)N([C@@H](C)CO)C[C@@H](C)[C@@H](CN(C)C(=O)Nc1cccc(OC)c1)O2	–	·	·
Cc1nonc1OCCNc1cc(N2CCOCC2)ccc1[N+](=O)[O-]	–	–	–
CC(=O)Nc1ccc(C(=O)CSc2nc(-c3ccccc3)cs2)cc1	87.6	–	–
N#Cc1c(NC(=S)NC(=O)c2cncc(Br)c2)sc2c1CCCC2	–	–	–
O=C(Cn1c(=O)oc2ccccc21)Nc1sc2c(c1C(=O)O)CCCC2	–	–	+
Cc1cccnc1NC(=S)NC(=O)c1cncc(Br)c1	108	–	–
Cc1cc([N+](=O)[O-])ccc1NC(=O)CSc1nnnn1-c1ccccc1	–	–	–
O=C(Nc1ccc(F)cc1)C1CC(=O)n2cnnc2N1 (stereo not drawn)	–	–	+
COc1cc(O)c2c(c1)O[C@@H](c1ccccc1)CC2=O	·	–	·
Cc1ccc(C)c(OCC(=O)Nc2cc(C(=O)O)cc(C(=O)O)c2)c1	–	–	–
O=C(c1ccc([N+](=O)[O-])cc1)n1nc(-c2ccc(Cl)cc2)nc1NCc1ccco1	128	–	–
O=C(COc1ccccc1Cl)Nc1ccccc1NC(=O)c1ccco1	?	–	–
O=C(CCN1C(=O)c2ccccc2S1(=O)=O)NCc1ccco1	–	–	+
CCCC(=O)n1nc(-c2ccc(Cl)cc2)nc1NCc1ccco1	107	–	–
O=C(CSc1nc2ccccc2o1)Nc1ccc(N2CCOCC2)c(Cl)c1	96.1	–	–
COC(=O)CCCCCCC(=O)Nc1ccc(C2OC(CN(C)Cc3ccccc3)CC(c3ccccc3)O2)cc1 (stereo not drawn)	·	·	–
